Measurements: PubChem BioAssay AID1527 (The Scripps Research Institute Molecular Screening Center, 2009)
Screen size: about 290,000 compounds; about 2,600 (0.9%) were called active. Only a selection was taken, and actives are over-represented in it overall. A number with no mark means an inactive call.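 The calls were made as follows: active = inhibition above the mean of all tested compounds plus 3 SD, cutoff set per screening run (cut at about 7.5% in these data); inactive = the rest.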

What follows are molecules tested on VIM-2 metallo-beta-lactamase (Pseudomonas aeruginosa) (assay: VIM-2 metallo-beta-lactamase inhibitors, primary screen, biochemical, epi-absorbance readout, Pseudomonas aeruginosa enzyme (AID 1527;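 also: red hydrolysis product quenches plate fluorescence so inhibitors raise well fluorescence; 0% = enzyme with DMSO and 100% = DMSO without enzyme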)). Conditions: purified VIM-2, nitrocefin hydrolysis, epi-absorbance fluorescence; at 5.6 µM; stronger effect = higher value.

Compound | inhibition
CCCc1nn2c(=O)cc(CSCC(=O)Nc3cccc(C)c3)nc2s1 | 0.24%
Cc1ccc(C(=O)N/C(=C\c2ccc(F)cc2)C(=O)NCCN2CCOCC2)cc1 | -0.14%
COc1cccc(N(C(=O)c2snc(C(N)=O)c2N)C(C(=O)NCC2CCCO2)c2c[nH]c3ccccc23)c1 (stereo not given) | -0.46%
Cc1ccc(N/N=C2\COC(C)(C)CC2=O)cc1 | -2.64%
CCc1nc2oc3ccccc3c(=O)c2c(=O)n1Cc1ccc(OC)cc1 | -2.13%
CCN(CCn1cccn1)Cc1nc(-c2ccc(C(=O)OC)cc2)no1 | 0.55%
COCC(=O)N1CCc2ccc(NC(=O)c3ccccc3Cl)cc2C1 | -2.32%
COc1ccc(Nc2cc(C)nc(-n3nc(C)cc3C)n2)cc1 | 12.7% (active)
O=C(NC(=S)Nc1ccccc1C(=O)O)c1ccc(-c2ccc(Br)cc2)o1 | 19.4% (active)
COc1ccccc1/C=N\Nc1cc(C)nc(-n2nc(C)cc2C)n1 | -5.24%
C[C@@H](Nc1nc(-c2ccccc2)nc2c1oc1ccccc12)C(=O)O | -1.13%
O=C(Nc1nc2ccccc2s1)c1ccc2c(c1)OCO2 | -3.05%
O=C(NCCN1CCOCC1)c1cc(-c2cccs2)nc2ccccc12 | -0.14%
COCCCNC(NC(=O)c1ccc(C)cc1)C(Cl)(Cl)Cl (stereo not given) | -1.71%
C/C(=N\Nc1ncc(Cl)cc1Cl)c1cccs1 | -1.51%
Clc1ccc(CN2CCCCCC2)cc1Cl | -2.14%
CCN1CCN(CCNC(=O)c2ccc(/C=C3/Sc4ccccc4N(Cc4cccc(C)c4)C3=O)cc2)CC1 | -2.77%
CCCCNC(=S)NNC(=O)c1cc(C)on1 | 9.24% (active)
CCCCn1c(-c2cccc(C)c2)nc2cc3[nH]c(=O)c(C(C)C)nc3cc21 | -2.3%
COc1ccc(S(=O)(=O)N(CC(=O)NCc2ccco2)c2ccc(F)cc2)cc1 | -4.2%

Compound | inhibition
O=C(NCCCc1ccccc1)C(=O)NCC1OCCN1S(=O)(=O)c1ccccc1 (stereo not given) | -2.36%
COc1cccc(NC(=O)C(=O)c2cn(CC(=O)N3CCOCC3)c3ccccc23)c1 | 1.81%
CCC(=O)NCc1cc(-c2nn(C)c(=O)c3ccccc23)ccc1OC | 1.81%
Cn1c(=O)c2c(nc(N3CCOCC3)n2CCNC2=NCCC2)n(C)c1=O | 16% (active)
CCOC(=O)C(Cc1ccc(N)cc1)N1C(=O)c2ccccc2C1=O (stereo not given) | -2.51%
CCOc1cc(/C=C2\SC(N3CCCCC3)=NC2=O)ccc1O | 14.9% (active)
COc1ccc(C(=O)/C=C/c2cccnc2)c(OC)c1 | -1.09%
CC(Nc1nc(N2CCOCC2)nc2ccccc12)c1ccccc1 (stereo not given) | -1.07%
C/C(=N\Nc1ccc(S(N)(=O)=O)cc1[N+](=O)[O-])c1cccs1 | 11.9% (active)
CCn1c(=O)n(CC)c2cc(N3CCCC3)c(NC(=O)c3ccccc3Br)cc21 | 0.64%
O=C(C1CCN(S(=O)(=O)c2ccc(Br)s2)CC1)N1CCN(c2ccccc2)CC1 | -3.44%
Cc1cc(=O)oc2ccc(OCC(=O)O)cc12 | -3.22%
O=C1c2ccccc2C(=O)c2c1cccc2N1CCN(Cc2ccccc2)CC1 | -2.44%
Cc1cc(C)c2c(n1)nn1c(N3CCN(c4cccc(Cl)c4)CC3)cc(C)nc21 | -6.43%
Cc1ccc(-n2c(C)cc(C(=O)CSc3nnc4ccccn34)c2C)cc1 | 1.89%
CCN(CC)CCCNC(=O)c1cc2c(=O)[nH]c3ccc(C)cc3c2s1 | 11.4% (active)
CN(C(=O)c1cc2c(=O)n3ccccc3nc2s1)C1CCCCC1 | 3.44%
O=C1/C(=C/c2ccc3c(c2)OCO3)Oc2cc(OCC(=O)N3CC(O)C[C@H]3C(=O)O)ccc21 (stereo not given in full) | -0.7%
COc1ccc(Cc2nnc(NC(=O)Cc3cccs3)s2)cc1 | -3.71%
COc1ccc(NS(=O)(=O)c2cc3c(cc2C)N(C(C)=O)CCO3)cc1 | -3.48%

Compound | inhibition
NS(=O)(=O)c1ccc(NC(=O)COC(=O)c2c3c(nc4ccccc24)/C(=C\c2ccc4c(c2)OCO4)CCC3)cc1 | 23.9% (active)
CN1CCN(c2ccc(NC(=O)COc3ccc(Cl)cc3Cl)cc2)CC1 | 11.7% (active)
CCOc1ccccc1NC(=S)N1CCN(c2cccc(C)c2C)CC1 | -0.35%
O=C(CCCCCn1c(=S)[nH]c2cc3c(cc2c1=O)OCO3)N1CCN(c2ccc(F)cc2)CC1 | -4.83%
COc1ccc(CC(=O)N/N=C(\C)c2ccccn2)cc1 | -3.47%
NC(=O)COc1ccc2c3c(c(=O)oc2c1)CCCCC3 | 7.97% (active)
CC(=O)c1ccc2c(ccc3ccccc32)c1 | -0.35%
COc1ccccc1C(=O)Nc1ccnn1C1CCN(C(=O)C(C)(C)C)CC1 | -0.24%
CCc1cc(=O)oc2cc(C)cc(OC(C)C(=O)O)c12 (stereo not given) | -2.35%
Cc1cc(OCC(=O)Nc2c(C)n(C)n(-c3ccccc3)c2=O)ccc1[N+](=O)[O-] | -4.47%
COC(=O)c1ccc(-c2noc(CN(Cc3ccccn3)CC3CCCO3)n2)cc1 (stereo not given) | 19.8% (active)
Cc1cc(Cl)nc(NC(=O)Nc2cccc(Cl)c2)n1 | 1.05%
Cc1cc(C)cc(N(CC(=O)NC2CCCC2)C(=O)CCC(=O)Nc2cc(C)on2)c1 | -2.81%
COCCNC(=O)c1ccccc1NS(=O)(=O)c1ccc(C)c([N+](=O)[O-])c1 | 0.45%
COc1cccc(NC(=O)c2cc(S(=O)(=O)N3CCc4ccccc43)cn2C)c1 | -2.53%
Cc1ccccc1NC(=S)NC(=O)Cc1ccc(Cl)cc1 | -0.97%
Cc1cc2occ(CC(=O)NNC(=O)c3ccccc3F)c2cc1C | -1.98%
Clc1ccc(C2=CSC3=Nc4cccc5cccc(c45)N23)cc1 | 1.95%
CC(Nc1nc(N2CCN(CCO)CC2)nc2ccccc12)c1ccccc1 (stereo not given) | -0.41%
Cc1ccc(S(=O)(=O)N(C)C)cc1NC(=O)c1n[nH]c(=O)c2ccccc12 | -0.87%
